We go through 26 compounds from PubChem BioAssay (Tox21).

Results filed as inconclusive are left out. A number with no mark means an inactive call. Calls of active or inactive are those of the source. Unless noted, calls follow the shape of the dose curve; as a rule, active = well fitted curve in the direction sought with a large enough effect in the repeat runs; inconclusive = weak or mixed curves; inactive = no such curve, though single readings can be large; an effect the other way counts as inactive or inconclusive.

Experiment [1] concerns the target Retinoic acid receptor RXR-alpha (Homo sapiens) (UniProt P19793). As to the kind of experiment: qHTS assay to identify small molecule agonists of the RXR signaling pathway (AID 1159527; calls by dose curve; also: nearly all actives have a fitted effect of over 35% in size). Summed up: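 GeneBLAzer RXR-alpha-UAS-bla HEK 293T cells in medium with 2% charcoal-stripped FBS, pre-incubated 5 hr at 37 C, then exposed to compounds 16 hr. Beta-lactamase reporter read by FRET substrate, 2 hr room temperature, 460/530 nm emission.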
(Quantitative high-throughput screening tests each substance at several concentrations.)

Experiment [2] can be described thus: qHTS assay to identify small molecule agonists of the RXR signaling pathway - cell viability counter screen (AID 1159529). Also: series mostly up to about 77 µM; nearly all actives have a fitted effect of over 50% in size. Summed up: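 RXR-alpha-UAS-bla HEK 293T cells in medium with 2% charcoal-stripped FBS were preincubated 5 hr, then exposed to compounds for 16 hr at 37 C. Viability was read as CellTiter-Glo luminescence after 30 min at room temperature.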

Experiment [3] in a line: qHTS assay to identify small molecule antagonists of the retinoid acid receptor (RAR) signaling pathway - cell viability counter screen (AID 1159551). Also: nearly all actives have a fitted effect of over 35% in size. Summed up:
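Retinol-stimulated (1 uM final) C3RL4 cells, compound 6 h, 37 C; readout CellTiter-Glo luminescence (ATP) after 30 min RT incubation.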

Experiment [4] is described as follows: qHTS assay to identify small molecule antagonists of the estrogen related receptor (ERR) signaling pathway from Tox21 library - cell viability counter screen (AID 1224834). Also: nearly all actives have a fitted effect of over 30% in size. The method, boiled down: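 After 17.5 h of compound exposure at 37 C, ERR cells are incubated with CellTiter-Fluor for 30 min and fluorescence intensity serves as the viability measure.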

Experiment [5] addresses Luciferin 4-monooxygenase (Photinus pyralis) (UniProt P08659). As to the kind of experiment: qHTS assay to identify small molecule inhibitors of firefly luciferase (AID 1224835). Also: nearly all actives have a fitted effect of over 25% in size. Also: potency is read from the fitted curve at half-maximal effect. As to activity change, negative = inhibition: series mostly up to about 120 µM. Summed up: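 Quantitative HTS format; KM concentrations of both substrates. Purified P. pyralis FLuc activity quantified from luminescence images.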
Experiment [6] can be described thus: qHTS assay to identify small molecule agonists of the constitutive androstane receptor (CAR) signaling pathway - cell viability counter screen (AID 1224836). Also: series mostly up to about 92 µM; nearly all actives have a fitted effect of over 45% in size. Summed up:
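HepG2 cells stably carrying hCAR and a CYP2B6-2.2kb reporter were plated 4 h, then given compounds at 15 concentrations plus PK11195 (final 0.75 uM). After 23 h at 37 C, viability was read by CellTiter-Fluor fluorescence.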

Experiment [7] can be described thus: qHTS assay to identify small molecule antagonists of the constitutive androstane receptor (CAR) signaling pathway - cell viability counter screen (AID 1224837). Also: series mostly up to about 92 µM; nearly all actives have a fitted effect of over 45% in size. Summed up: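 Counter screen run in HepG2-CYP2B6-hCAR cells: 4 hr settle, compound titration (15 concentrations) with 50 nM CITCO, 23 hr at 37 C/5% CO2, CellTiter-Fluor fluorescence.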
Experiment [8] can be described thus: qHTS assay to identify small molecule antagonists of the estrogen related receptor signaling pathway with the pleiotropic PPARgamma coactivator (PGC) from Tox21 10K library - cell viability counter screen (AID 1224840; active = well fitted cell-killing curve with a large enough effect in the repeat runs, not every such curve was filed as active; also: nearly all actives have a fitted effect of over 40% in size). Summed up: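 Following seeding of 2,000 PGC/ERR cells/well and 6 hours' incubation, test compounds were delivered in DMSO. The plates then sat 17.5 hours at 37 C before a fluorogenic live-cell protease reagent (CellTiter-Fluor) was read after 30 min.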

Experiment [9] in a line: qHTS assay to identify small molecule antagonists of the estrogen related receptor signaling pathway with the pleiotropic PPARgamma coactivator (PGC) from Tox21 10K library (AID 1224841; call rule not given here; also: actives are mostly falling curves and most rising ones were filed inactive; nearly all actives have a fitted effect of over 50% in size; also: potency is read from the fitted curve at half-maximal effect; as to activity, negative = inhibition: series mostly up to about 92 µM). Summed up: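 qHTS antagonist format: PGC/ERR cells, 2k/well, compound in DMSO by pin transfer after 6 h attachment, 18 h treatment at 37 C, One-Glo luminescence read at 30 min.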
Experiment [10] deals with Nuclear receptor subfamily 1 group I member 3 (Homo sapiens) (UniProt Q14994). The experiment in a line: qHTS assay to identify small molecule antagonists of the constitutive androstane receptor (CAR) signaling pathway (AID 1224838). Also: nearly all actives have a fitted effect of over 40% in size. Summed up:
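Cell line: HepG2 double-stable for hCAR and CYP2B6-2.2kb reporter. Agonist: CITCO, 50 nM final. Compounds: 15 concentrations, 24 h, 37 C. Detection: ONE-Glo luminescence.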

Experiment [11] has the same target. As to the kind of experiment: qHTS assay to identify small molecule agonists of the constitutive androstane receptor (CAR) signaling pathway (AID 1224839).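 Also: HepG2 cells stably carrying human CAR and a CYP2B6 luciferase reporter; series mostly up to about 92 µM; nearly all actives have a fitted effect of over 15% in size.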 The method, boiled down:
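HepG2 cells stably expressing hCAR and a CYP2B6-2.2kb luciferase reporter were treated with compounds at 15 concentrations plus 0.75 uM PK11195 (final) for 24 h at 37 C; luminescence was read after ONE-Glo addition.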

Experiment [12] in a line: qHTS assay to identify small molecule agonists of the estrogen related receptor signaling pathway with the pleiotropic PPARgamma coactivator (PGC) from Tox21 10K library (AID 1224842). Also: nearly all actives have a fitted effect of over 15% in size. The method, boiled down:
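PGC/ERR reporter cells (NTP line) were seeded 2,000 per well, rested 6 h at 37 C/5% CO2, then pin-dosed with compounds in DMSO for 18 h at 37 C; luciferase read by One-Glo luminescence after 30 min at room temperature.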
% is scaled to controls: 0 for no effect and ±100 for the full control effect.

Nuclear receptor subfamily 1 group I member 3 (Homo sapiens), sequence (Q14994 whole entry, looked up): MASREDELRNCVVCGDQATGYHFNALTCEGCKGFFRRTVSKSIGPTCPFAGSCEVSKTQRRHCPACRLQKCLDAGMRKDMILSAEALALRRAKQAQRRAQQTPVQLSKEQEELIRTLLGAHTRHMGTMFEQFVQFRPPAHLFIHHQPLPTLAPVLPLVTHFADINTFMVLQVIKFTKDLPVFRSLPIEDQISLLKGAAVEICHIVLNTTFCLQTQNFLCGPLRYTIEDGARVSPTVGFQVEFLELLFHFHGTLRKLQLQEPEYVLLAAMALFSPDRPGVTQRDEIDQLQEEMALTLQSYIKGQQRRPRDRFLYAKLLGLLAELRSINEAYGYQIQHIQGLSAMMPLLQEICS
Luciferin 4-monooxygenase (Photinus pyralis), sequence (P08659 whole entry, looked up): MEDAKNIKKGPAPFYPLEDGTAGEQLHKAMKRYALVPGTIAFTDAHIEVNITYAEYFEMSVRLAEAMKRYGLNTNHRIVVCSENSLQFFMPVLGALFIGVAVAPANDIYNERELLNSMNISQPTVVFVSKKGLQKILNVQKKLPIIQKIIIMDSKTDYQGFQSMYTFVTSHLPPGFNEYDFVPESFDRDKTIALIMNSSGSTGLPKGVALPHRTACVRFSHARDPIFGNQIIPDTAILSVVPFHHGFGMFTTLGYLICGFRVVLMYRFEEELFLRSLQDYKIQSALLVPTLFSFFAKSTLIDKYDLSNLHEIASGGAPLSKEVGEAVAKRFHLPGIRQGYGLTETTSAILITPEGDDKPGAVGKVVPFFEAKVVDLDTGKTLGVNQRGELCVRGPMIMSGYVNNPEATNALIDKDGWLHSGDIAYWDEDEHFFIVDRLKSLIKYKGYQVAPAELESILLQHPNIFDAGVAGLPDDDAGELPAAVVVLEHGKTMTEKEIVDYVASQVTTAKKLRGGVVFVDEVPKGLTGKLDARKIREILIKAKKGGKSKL
Retinoic acid receptor RXR-alpha (Homo sapiens), sequence (P19793 whole entry, looked up): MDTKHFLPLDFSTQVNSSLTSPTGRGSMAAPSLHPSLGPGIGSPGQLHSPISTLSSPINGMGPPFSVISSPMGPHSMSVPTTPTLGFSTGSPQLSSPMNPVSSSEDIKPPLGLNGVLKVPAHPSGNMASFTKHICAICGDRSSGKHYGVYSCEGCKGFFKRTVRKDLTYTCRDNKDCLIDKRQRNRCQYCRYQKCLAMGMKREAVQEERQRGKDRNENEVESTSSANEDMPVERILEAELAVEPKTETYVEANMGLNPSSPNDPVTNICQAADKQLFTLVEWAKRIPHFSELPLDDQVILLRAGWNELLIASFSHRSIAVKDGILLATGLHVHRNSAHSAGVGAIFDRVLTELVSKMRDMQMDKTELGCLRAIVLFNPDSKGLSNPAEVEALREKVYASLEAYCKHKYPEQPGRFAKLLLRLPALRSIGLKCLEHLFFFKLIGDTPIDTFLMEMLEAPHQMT

`Cc1ccccc1C(=O)O`: the Potency result in experiment [1], in [2], in [4] and in [5] was “inactive” throughout. Also, the outcome in experiment [3], in experiment [6], in [7] and in [8] was inactive.

As to `NC(CS)C(=O)O` (stereo not given), the Potency result in experiment [1], in experiment [2], in experiment [4] and in [5] was “inactive” throughout. Further, the call in [3], in experiment [6], in [7] and in [8] was inactive.

For `CCCOCC(C)OCC(C)O` (stereo not given), the Potency result in experiment [1], in experiment [2], in experiment [4] and in experiment [9] was “inactive” each time. For the same compound, the call in experiment [3], in experiment [7] and in experiment [8] was inactive.

Take `Cc1c(F)cc2c(=O)c(C(=O)O)cn3c2c1CCC3C` (stereo not given): the Potency entry in [1], in experiment [2], in experiment [5], in experiment [10], in [11] and in [12] was “inactive” each time. Besides, the call in experiment [3], in experiment [6], in [7] and in [8] was inactive.

As to `CCCCCCCCCCCl`, the Potency result in [1], in [2], in experiment [4], in experiment [5], in [9] and in [12] was “inactive” each time. Further, the outcome in [3], in experiment [6], in experiment [7] and in experiment [8] was inactive.

As for `CO`, the Potency result in [1], in [2], in [4], in [10], in experiment [11] and in experiment [9] was “inactive” each time. Also, the compound was called inactive in experiment [3], in experiment [7] and in experiment [8].

With `CCOC(=O)[C@H](CCc1ccccc1)N[C@@H](C)C(=O)N1CCC[C@H]1C(=O)O`, the Potency result in experiment [1], in [2], in experiment [4], in experiment [5], in experiment [9] and in experiment [12] was “inactive” in each case. The compound was called inactive in [3], in [6], in [7] and in [8].

For `CCCCOCC(C)OCC(C)O` (stereo not given), the Potency result in [1], in experiment [2], in experiment [4], in experiment [5], in experiment [10] and in experiment [11] was “inactive” each time. Further, the call in [3], in [7] and in [8] was inactive.

With `CCc1cc(S(=O)(=O)O)c2cc(C(C)C)cccc1-2`, the Potency result in experiment [1], in [2], in experiment [4] and in [5] was “inactive” throughout. Further, the compound was called inactive in experiment [3], in [7] and in experiment [8].

As to `C=C(C)C(=O)NCCCN(C)C`, the Potency entry in experiment [1], in experiment [2], in experiment [4] and in experiment [5] was “inactive” throughout. The result in experiment [3], in experiment [7] and in experiment [8] was inactive.

With `CCC(C(=O)NC(N)=O)c1ccccc1` (stereo not given), the Potency result in experiment [1], in [2], in experiment [4], in experiment [5] and in experiment [9] was “inactive” throughout. The compound was classed as inactive in experiment [3], in experiment [6], in experiment [7] and in experiment [8].

Turning to `CC(C)CCCC(C)NCCC(C)C` (stereo not given), the Potency result in experiment [1], in experiment [2], in experiment [4], in [5], in experiment [9] and in experiment [12] was “inactive” throughout. Also, the outcome in experiment [3], in experiment [6], in experiment [7] and in experiment [8] was inactive.

`CC(C)c1cccc(O)c1`: the Potency result in experiment [1], in experiment [2], in experiment [4], in [10], in experiment [11] and in experiment [9] was “inactive” each time. In addition, the result in experiment [3], in experiment [6], in experiment [7] and in experiment [8] was inactive.

On to `CCCc1ccc(N)cc1`, for which the Potency result in experiment [1], in [2], in experiment [4], in experiment [10] and in experiment [11] was “inactive” each time. Also, the compound was called inactive in experiment [3], in experiment [6], in experiment [7] and in experiment [8].

In the case of `N#CC1(O)CCCCC1`, the Potency result in experiment [1], in experiment [2], in [5], in experiment [10], in experiment [11] and in [9] was “inactive” throughout. Besides, the compound was called inactive in experiment [3], in [6], in experiment [7] and in experiment [8].

For `O=C(O)CCNC(=O)c1ccc(N=Nc2ccc(O)c(C(=O)O)c2)cc1`, the Potency entry in experiment [1], in experiment [2], in [10] and in experiment [11] was “inactive” each time. For the same compound, the compound was classed as inactive in experiment [3], in experiment [6], in [7] and in experiment [8]. The Potency in experiment [5] was 30.9 µM (active).

With `CCCCCCCCCCC1CO1` (stereo not given), the Potency result in [1], in experiment [2], in experiment [4], in experiment [5], in experiment [10] and in experiment [11] was “inactive” throughout. The compound was called inactive in experiment [3], in experiment [7] and in experiment [8].

On to `CCN1CCN(c2cc3c(cc2F)c(=O)c(C(=O)O)cn3C2CC2)CC1`, for which the Potency entry in experiment [1], in [2], in experiment [4], in experiment [5], in experiment [10] and in experiment [11] was “inactive” in each case. Moreover, the compound was classed as inactive in [3], in experiment [7] and in [8].

As for `c1ccc2cnncc2c1`, the Potency result in experiment [1], in experiment [2], in [4], in experiment [5] and in [12] was “inactive” throughout. Further, the result in experiment [3], in [6], in experiment [7] and in experiment [8] was inactive. In addition, the Potency in experiment [9] was 27.4 µM (active).

Take `NCCNC(=O)c1ccc(Cl)cn1`: the Potency entry in experiment [1], in experiment [2], in experiment [4], in [5] and in experiment [9] was “inactive” each time. For the same compound, the compound was classed as inactive in [3], in experiment [7] and in experiment [8].

Consider `CC(=O)c1ccc(C)cc1`, for which the Potency entry in [1], in experiment [2], in experiment [4], in [5], in experiment [10] and in [11] was “inactive” each time. Also, the compound was classed as inactive in experiment [3], in [7] and in experiment [8].

Take `CC(C)N1C(=O)c2ccccc2C1=O`: the Potency result in experiment [1], in experiment [2], in experiment [4], in experiment [5], in experiment [10] and in experiment [11] was “inactive” each time. Moreover, the compound was classed as inactive in experiment [3], in experiment [7] and in experiment [8].

On to `C#CC(O)CCCCC` (stereo not given), for which the Potency entry in experiment [1], in [2], in experiment [4], in [5], in [10] and in experiment [11] was “inactive” in each case. The compound was called inactive in [3], in experiment [7] and in experiment [8].

`COc1cc(C)cc(O)c1`: the Potency result in [1], in [2], in experiment [4], in experiment [5], in experiment [10] and in experiment [11] was “inactive” throughout. Moreover, the compound was classed as inactive in experiment [3], in [7] and in experiment [8].

For the compound `O=C1OC(=O)c2cc([N+](=O)[O-])ccc21`, the Potency entry in [1], in experiment [2] and in experiment [4] was “inactive” throughout. The compound was called inactive in [3], in experiment [6], in [7] and in experiment [8].

As for `NCC[C@H](O)C(=O)N[C@@H]1C[C@H](N)[C@@H](O[C@H]2O[C@H](CN)[C@@H](O)[C@H](O)[C@H]2O)[C@H](O)[C@H]1O[C@H]1O[C@H](CO)[C@@H](O)[C@H](N)[C@H]1O`, the results for the activation in experiment [1] and in experiment [11] were 7.2% [at 0.29 µM] and 1.57% [at 0.349 µM], respectively. In addition, the values for the activity change, negative = cytotoxicity in experiment [2], in [3] and in experiment [7] were 9.63% [at 0.29 µM], 2.52% [at 0.349 µM] and 3.03% [at 0.349 µM], respectively. The results for the viability change, negative = cytotoxic in experiment [4] and in experiment [8] were 0.879% [at 0.349 µM] and 1.22% [at 0.349 µM], respectively. The activity change, negative = inhibition in experiment [5] is -1.73% [at 0.435 µM]. In addition, the activity, negative = inhibition in [10] is -4.74% [at 0.349 µM].
